{
  "source": "PubChem BioAssay AID493222",
  "about": "(Johns Hopkins Ion Channel Center, 2011)",
  "note": "Among all 2,400 compounds or so, about 95 (4%) were called active.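 The calls were made as follows: active = mean of duplicate membrane potential ratios lying over 3 SD above or below the buffer control mean, so actives fall on both sides; inactive = the rest.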 A selection follows.",
  "data": [
    {"assay": "membrane potential effects in parental HEK293, counter-screen for CHT inhibitor project, cell-based, membrane potential dye (AID 493222);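 also: parental cells lack the transporter so any hit is non-specific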;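 as to membrane potential ratio readout (active if shifted either direction beyond buffer ±3SD; no single direction): ratio is peak minus trough fluorescence over baseline after EC90 choline challenge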", "settings": "choline response, at 10 µM; active = decrease or increase beyond buffer ±3SD", "values": [
      {"smiles": "CC(=O)Nc1nc2c(s1)C(=O)NCC(C)(C)C2", "membrane potential ratio readout (active if shifted either direction beyond buffer ±3SD; no single direction)": "inactive"},
      {"smiles": "CCOC(=O)N1CCN(C(=O)C2CCN(c3ncnc4c3sc3cccc(F)c34)CC2)CC1", "membrane potential ratio readout (active if shifted either direction beyond buffer ±3SD; no single direction)": "inactive"},
      {"smiles": "O=C(c1cccs1)C1C(c2ccc(Br)cc2)NC(=S)NC1(O)C(F)(F)F", "note": "(configuration not stated)", "membrane potential ratio readout (active if shifted either direction beyond buffer ±3SD; no single direction)": "inactive"},
      {"smiles": "COc1ccc(/C=C2/SC(=O)N(CCCCCC(=O)Nc3ccccc3C(=O)O)C2=S)cc1", "membrane potential ratio readout (active if shifted either direction beyond buffer ±3SD; no single direction)": "inactive"},
      {"smiles": "CCN(CC(=O)NCc1ccc(Cl)cc1)C(=O)CSc1ccccc1", "membrane potential ratio readout (active if shifted either direction beyond buffer ±3SD; no single direction)": "inactive"},
      {"smiles": "Cc1ccc(S(=O)(=O)/N=C(/NC(=S)Nc2c(C)n(C)n(-c3ccccc3)c2=O)c2ccccc2)cc1", "membrane potential ratio readout (active if shifted either direction beyond buffer ±3SD; no single direction)": "inactive"},
      {"smiles": "CCC(Oc1ccccc1C)C(=O)Nc1ccc(S(=O)(=O)Nc2cc(C)on2)cc1", "note": "(configuration not stated)", "membrane potential ratio readout (active if shifted either direction beyond buffer ±3SD; no single direction)": "inactive"},
      {"smiles": "CCOc1ccc(/C=C2\\SC(=S)N(NC(=O)c3ccncc3)C2=O)cc1OC", "membrane potential ratio readout (active if shifted either direction beyond buffer ±3SD; no single direction)": "inactive"},
      {"smiles": "Cc1nn(CC(=O)NCC2CCCO2)c(=O)c2cc3ccccc3n12", "note": "(configuration not stated)", "membrane potential ratio readout (active if shifted either direction beyond buffer ±3SD; no single direction)": "inactive"},
      {"smiles": "Cc1cccc(-c2nc3ccc(C(=O)NCCN4CCN(C)CC4)cc3nc2-c2cccc(C)c2)c1", "membrane potential ratio readout (active if shifted either direction beyond buffer ±3SD; no single direction)": "inactive"},
      {"smiles": "CCCCOc1ccc(Cl)cc1CSc1nncn1N", "membrane potential ratio readout (active if shifted either direction beyond buffer ±3SD; no single direction)": "inactive"},
      {"smiles": "CCCCCn1c(=O)c(C(=O)OCC)c(Cl)c2ccccc21", "membrane potential ratio readout (active if shifted either direction beyond buffer ±3SD; no single direction)": "inactive"},
      {"smiles": "C/C(=N\\Nc1nc2ccccc2[nH]1)c1cccs1", "membrane potential ratio readout (active if shifted either direction beyond buffer ±3SD; no single direction)": "inactive"},
      {"smiles": "Cc1cc(OC(C)C(=O)Nc2ccc(S(=O)(=O)Nc3onc(C)c3C)cc2)cc(C)c1Cl", "note": "(configuration not stated)", "membrane potential ratio readout (active if shifted either direction beyond buffer ±3SD; no single direction)": "inactive"},
      {"smiles": "COC(=O)C(C(=O)Nc1cccc(Cl)c1C)C1CCCC1", "note": "(configuration not stated)", "membrane potential ratio readout (active if shifted either direction beyond buffer ±3SD; no single direction)": "inactive"},
      {"smiles": "O=C(/C=C/c1cn(-c2ccccc2)nc1-c1ccc2c(c1)OCCO2)NCCCN1CCOCC1", "membrane potential ratio readout (active if shifted either direction beyond buffer ±3SD; no single direction)": "inactive"},
      {"smiles": "Nc1cc(N2CCCCCC2)c2nonc2c1[N+](=O)[O-]", "membrane potential ratio readout (active if shifted either direction beyond buffer ±3SD; no single direction)": "inactive"},
      {"smiles": "CN(Cc1ccccc1)CC(O)COc1ccc(CNCc2cc3ccccc3s2)cc1", "note": "(configuration not stated)", "membrane potential ratio readout (active if shifted either direction beyond buffer ±3SD; no single direction)": "inactive"},
      {"smiles": "O=C(Cn1ncc2c3ccccc3n(Cc3ccccc3)c2c1=O)NCCCN1CCOCC1", "membrane potential ratio readout (active if shifted either direction beyond buffer ±3SD; no single direction)": "inactive"},
      {"smiles": "Cc1cccc(C)c1NC(=O)c1ccc(CN2CCc3ccccc3C2)cc1", "membrane potential ratio readout (active if shifted either direction beyond buffer ±3SD; no single direction)": "inactive"},
      {"smiles": "COc1ccc(C(=O)NC(Cc2ccc(OC(=O)c3ccc(OC)cc3)cc2)C(=O)O)cc1", "note": "(configuration not stated)", "membrane potential ratio readout (active if shifted either direction beyond buffer ±3SD; no single direction)": "inactive"},
      {"smiles": "C=CCn1c(SCc2ccc(C(=O)NCCO)cc2)nc2ccccc2c1=O", "membrane potential ratio readout (active if shifted either direction beyond buffer ±3SD; no single direction)": "inactive"},
      {"smiles": "Cc1ccc(SC(CC(=O)c2ccc(C(C)(C)C)cc2)C(=O)O)cc1", "note": "(configuration not stated)", "membrane potential ratio readout (active if shifted either direction beyond buffer ±3SD; no single direction)": "inactive"},
      {"smiles": "CCn1c(SCCC(C)C)nnc1-c1c[nH]c2ccccc12", "membrane potential ratio readout (active if shifted either direction beyond buffer ±3SD; no single direction)": "inactive"},
      {"smiles": "O=C(Nc1nonc1-c1ccc(Cl)cc1)c1ccco1", "membrane potential ratio readout (active if shifted either direction beyond buffer ±3SD; no single direction)": "inactive"},
      {"smiles": "Cc1cccc(N(C)C(=O)CN2C(=O)COc3ccc(S(=O)(=O)N4CCCCCC4)cc32)c1", "membrane potential ratio readout (active if shifted either direction beyond buffer ±3SD; no single direction)": "-12.1 (active)"},
      {"smiles": "Cc1ccc(CS(=O)(=O)c2ncc(Cl)c(C(=O)Nc3nnc(C)s3)n2)cc1", "membrane potential ratio readout (active if shifted either direction beyond buffer ±3SD; no single direction)": "inactive"},
      {"smiles": "COc1nc(OC)nc(N(C)CCO)n1", "membrane potential ratio readout (active if shifted either direction beyond buffer ±3SD; no single direction)": "inactive"},
      {"smiles": "COCCNc1nc(-n2nc(C)cc2C)nc2sc3c(c12)CCCC3", "membrane potential ratio readout (active if shifted either direction beyond buffer ±3SD; no single direction)": "inactive"},
      {"smiles": "O=C(O)c1ccc(/C=C2\\SC(=S)N(NC(=O)c3ccc(Br)cc3)C2=O)cc1", "membrane potential ratio readout (active if shifted either direction beyond buffer ±3SD; no single direction)": "inactive"},
      {"smiles": "CC(NC(=O)c1ccc(N2CCNCC2)c([N+](=O)[O-])c1)C12CC3CC(CC(C3)C1)C2", "note": "(configuration not stated)", "membrane potential ratio readout (active if shifted either direction beyond buffer ±3SD; no single direction)": "inactive"},
      {"smiles": "C/C(=N\\N=C(N)N)c1ccc(Cl)cc1", "membrane potential ratio readout (active if shifted either direction beyond buffer ±3SD; no single direction)": "inactive"},
      {"smiles": "N#Cc1ccc(C(=O)Nc2cccc3cccnc23)c(F)c1", "membrane potential ratio readout (active if shifted either direction beyond buffer ±3SD; no single direction)": "inactive"},
      {"smiles": "COc1ccc(Cn2c(=O)sc3ccccc32)cc1OC", "membrane potential ratio readout (active if shifted either direction beyond buffer ±3SD; no single direction)": "-8.59 (active)"},
      {"smiles": "C/C(=N\\NC(N)=S)c1cccnc1", "membrane potential ratio readout (active if shifted either direction beyond buffer ±3SD; no single direction)": "inactive"},
      {"smiles": "O=S(=O)(Cc1cc(Cl)nc(-c2cccnc2)n1)c1ccccc1", "membrane potential ratio readout (active if shifted either direction beyond buffer ±3SD; no single direction)": "inactive"},
      {"smiles": "CC(=O)N1CCN(S(=O)(=O)c2cccc(C(=O)NC3CCC(C)CC3)c2)CC1", "note": "(configuration not stated)", "membrane potential ratio readout (active if shifted either direction beyond buffer ±3SD; no single direction)": "inactive"},
      {"smiles": "COc1ccc(C(=O)NC(=S)NNC(=O)CCc2ccccc2)cc1", "membrane potential ratio readout (active if shifted either direction beyond buffer ±3SD; no single direction)": "inactive"},
      {"smiles": "O=C(NCCCn1ccnc1)C(=O)c1cn(CC(=O)N2CCCCCC2)c2ccccc12", "membrane potential ratio readout (active if shifted either direction beyond buffer ±3SD; no single direction)": "inactive"},
      {"smiles": "COc1cc2ccccc2cc1C(=O)Nc1ccc(S(=O)(=O)Nc2cc(C)on2)cc1", "membrane potential ratio readout (active if shifted either direction beyond buffer ±3SD; no single direction)": "inactive"},
      {"smiles": "CCN(CC)CCC(c1ccc2c(c1)OCO2)c1c(OC)cc(OC)c2c(-c3ccccc3)cc(=O)oc12", "note": "(configuration not stated)", "membrane potential ratio readout (active if shifted either direction beyond buffer ±3SD; no single direction)": "inactive"},
      {"smiles": "O=C(c1c(F)cccc1Cl)N1CCN(S(=O)(=O)c2ccc3c(c2)OCCCO3)CC1", "membrane potential ratio readout (active if shifted either direction beyond buffer ±3SD; no single direction)": "inactive"},
      {"smiles": "CC(Oc1ccc2ccccc2c1)C(=O)NNC(=S)NC(=O)c1ccco1", "note": "(configuration not stated)", "membrane potential ratio readout (active if shifted either direction beyond buffer ±3SD; no single direction)": "inactive"},
      {"smiles": "CNCC(O)c1ccc(O)c(O)c1", "note": "(configuration not stated)", "membrane potential ratio readout (active if shifted either direction beyond buffer ±3SD; no single direction)": "inactive"},
      {"smiles": "CC(C)CCn1c(CN(C)Cc2ccccc2)nc2c1c(=O)n(C)c(=O)n2C", "membrane potential ratio readout (active if shifted either direction beyond buffer ±3SD; no single direction)": "inactive"},
      {"smiles": "Cn1c2ccccc2c(=O)c2c(O)cccc21", "membrane potential ratio readout (active if shifted either direction beyond buffer ±3SD; no single direction)": "inactive"},
      {"smiles": "CN(CCC#N)c1ncnc2scc(-c3ccccc3)c12", "membrane potential ratio readout (active if shifted either direction beyond buffer ±3SD; no single direction)": "inactive"},
      {"smiles": "O=c1c2ccccc2nnn1CSc1nc2sc3c(c2c(=O)n1CC1CCCO1)CCC3", "note": "(configuration not stated)", "membrane potential ratio readout (active if shifted either direction beyond buffer ±3SD; no single direction)": "inactive"},
      {"smiles": "Cc1ccc(C(=O)NC2CCCC(C)C2C)cc1S(=O)(=O)N1CCCCC1", "note": "(configuration not stated)", "membrane potential ratio readout (active if shifted either direction beyond buffer ±3SD; no single direction)": "inactive"},
      {"smiles": "O=C(OCC(=O)c1c[nH]c2ccccc12)c1cccc(O)c1", "membrane potential ratio readout (active if shifted either direction beyond buffer ±3SD; no single direction)": "inactive"},
      {"smiles": "Cc1ccc(NNC(=O)c2cccs2)cc1Cl", "membrane potential ratio readout (active if shifted either direction beyond buffer ±3SD; no single direction)": "inactive"},
      {"smiles": "CC(=O)OCCOCn1cnn2c(=O)c(Br)c(C)nc12", "membrane potential ratio readout (active if shifted either direction beyond buffer ±3SD; no single direction)": "inactive"},
      {"smiles": "Cc1cccnc1NC(=O)c1cccc(S(=O)(=O)N2CCN(c3ccc(F)cc3)CC2)c1", "membrane potential ratio readout (active if shifted either direction beyond buffer ±3SD; no single direction)": "inactive"},
      {"smiles": "COc1cccc(-c2nn(-c3ccccc3)cc2/C=C(\\C#N)C(=O)NCCCn2ccnc2)c1", "membrane potential ratio readout (active if shifted either direction beyond buffer ±3SD; no single direction)": "inactive"},
      {"smiles": "O=C(C1CCN(S(=O)(=O)c2ccc(Br)s2)CC1)N1CCN(c2ccccc2)CC1", "membrane potential ratio readout (active if shifted either direction beyond buffer ±3SD; no single direction)": "inactive"},
      {"smiles": "CC(C)(C)C(=O)/C(C#N)=C/c1ccc(O)cc1", "membrane potential ratio readout (active if shifted either direction beyond buffer ±3SD; no single direction)": "inactive"},
      {"smiles": "OC1CN=C2Sc3ccccc3N2C1", "note": "(configuration not stated)", "membrane potential ratio readout (active if shifted either direction beyond buffer ±3SD; no single direction)": "inactive"}
    ]}
  ]
}
